Assay outcomes (PubChem)
UBC13 inh = human UBC13 polyubiquitination inhibition. UBC13 polyubiquitin chain formation, TR-FRET. inhibition, % at 20 µM. AID 485273. P61088. actives 0.47% (n = 330,000); in the data active means inhibition above about 45%, passing the limit was not always enough
Target sequence (P61088 whole entry, looked up): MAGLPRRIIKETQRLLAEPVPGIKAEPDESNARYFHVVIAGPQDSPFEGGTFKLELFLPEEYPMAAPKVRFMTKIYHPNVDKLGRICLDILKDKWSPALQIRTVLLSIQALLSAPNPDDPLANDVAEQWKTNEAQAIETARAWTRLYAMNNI
dFosB act = mouse delta FosB homodimer activation; P13346; purified delta FosB, TAMRA-CDK5 oligo fluorescence polarization; percent of positive-control signal above neutral wells; activation, % at 25 µM; actives 0.99% (n = 340,000); AID 493131;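 active means mean activation above about 17%, with every replicate also reaching it, limit read from the data, passing the limit was not always enough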
Target sequence (P13346 whole entry, looked up): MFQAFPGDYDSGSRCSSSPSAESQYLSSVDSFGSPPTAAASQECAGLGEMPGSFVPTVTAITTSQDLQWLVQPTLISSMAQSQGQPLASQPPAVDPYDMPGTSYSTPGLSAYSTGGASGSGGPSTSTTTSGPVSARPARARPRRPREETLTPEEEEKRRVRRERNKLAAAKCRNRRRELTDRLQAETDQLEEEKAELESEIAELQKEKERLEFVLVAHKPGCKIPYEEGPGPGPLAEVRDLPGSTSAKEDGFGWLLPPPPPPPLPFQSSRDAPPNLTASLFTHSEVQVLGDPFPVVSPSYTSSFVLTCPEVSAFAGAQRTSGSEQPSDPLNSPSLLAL
NALP1 yeast inh = blocks the NALP1 inflammasome reconstituted in yeast. actives 0.61% (n = 280,000). inhibition, % at 10 µM. AID 2071. S. cerevisiae NALP1/ASC/caspase-1 growth, X-gal OD620, 72 h; in the data active means inhibition mostly above about 24%, no sharp cut-off; inactive means mostly below about 32%
Yeast superoxide = caloric restriction mimetics inhibiting age-related superoxide in yeast; superoxide response (% of plate mean), % at 10 µM; actives 0.18% (n = 330,000); S. cerevisiae aged cells, superoxide DHE fluorescence; active compounds read low;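 active means superoxide response under a set limit, about three screen SD below normal, cut at about 65% in these data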;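 further: yeast aged for seven days with compound at 30 °C before DHE staining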
GRIN3A LBD mod = modulators (binders) of human NR3A ligand-binding domain; NR3A LBD differential scanning fluorimetry, Tm shift; 0% = protein alone, 100% = glycine-bound protein; Tm shift relative to glycine control, % at 25 µM; actives 2.5% (n = 340,000);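 active means melting temperature shift of at least 10% of the positive control shift, at one fixed dose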
Hits are given with their value; - = inactive; ? = inconclusive; . = no result shown. A selection: hits, their analogues and other compounds. The true share with any hit is near 4.3%.

SMILES | UBC13 inh | dFosB act | NALP1 yeast inh | Yeast superoxide | GRIN3A LBD mod
O=C(O)C1CCCN(S(=O)(=O)c2ccc(-c3ccc(=O)[nH]n3)s2)C1 (stereo not given) | - | - | - | - | -
O=C(O)c1ccc(NCCc2ccc(Cl)cc2)c([N+](=O)[O-])c1 | - | - | - | - | -
O=C1/C(=C/c2ccc(O)c([N+](=O)[O-])c2)SC(=S)N1Cc1ccccc1 | - | - | - | - | 498
CCC(=O)N1CCN(c2nc3ccc(Br)cc3s2)CC1 | - | - | 30 | - | -
COc1cc(S(=O)(=O)Nc2ccc(C)cc2)ccc1N=Cc1c(C)[nH]n(-c2ccc(C)cc2)c1=O | - | - | - | - | 28.3
O=C(CSc1nc2ccccc2c(=O)n1-c1ccc(F)cc1)Nc1ccc(Cl)c(S(=O)(=O)N2CCOCC2)c1 | - | - | - | - | -
O=C(Nc1cc(Cl)ccc1-n1cncn1)c1ccco1 | - | - | - | - | -
COc1ccc(-c2cc(-c3cc(OC)ccc3O)[nH]n2)cc1 | - | - | - | - | -
O=[N+]([O-])c1cccc(-c2cc(-c3cc(Br)ccc3O)[nH]n2)c1 | - | - | - | - | 13
Cc1cccnc1CNC(=O)C1CCC(=O)N(CCc2cccc(F)c2)C1 (stereo not given) | - | - | - | - | -
O=C(Nc1ccc(Cl)cc1)Nc1cccnc1 | - | - | - | - | 13
O=C(O)c1cc(-c2ccc3c(c2)OCCO3)n[nH]1 | - | - | - | - | -
c1ccc2c(c1)Cc1ccccc1O2 | - | - | . | - | -
CCOC(=O)c1nn(-c2ccc(Cl)cc2)c2nnc(Cc3ccccc3)c(=O)n12 | - | - | - | - | 10
N#Cc1ccccc1S(=O)(=O)N1CCN(C(=O)c2cc3c(s2)CCC3)CC1 | - | - | . | . | -
Cc1ccc(NC(=O)/C=C\C(=O)NCC(=O)O)cc1C | - | - | 57 | - | -
Cc1ccc(S(=O)(=O)NCc2cccnc2)cc1C(=O)N1CCCC1 | - | - | - | - | -
CCOc1ccc(OCCC(=O)N(CCC(C)C)c2c(N)n(Cc3ccccc3)c(=O)[nH]c2=O)cc1 | - | - | . | - | -
CC(=O)Nc1ccc(C(=O)OCC(=O)NCc2ccc3c(c2)OCO3)cc1 | - | ? | . | - | -
CN(C)c1ccc(/C=C2/C[N+](C)(C)C/C(=C/c3ccc(N(C)C)cc3)C2=O)cc1 | . | 22.2 | . | . | -
Oc1ccccc1C1CC(c2cccs2)=NC(c2ccc(Cl)cc2)N1 (stereo not given) | - | - | - | - | 10
COc1ccc(OC)c(NC(=O)c2cc(-c3c(C)cc(C)cc3O)n[nH]2)c1 | - | - | - | - | -
Cn1c(Nc2ccccc2)nc2ccccc21 | - | - | - | - | 12
COC(=O)c1ccc(NC(=O)C(=O)N2CCN(C(=S)Nc3ccc(C)cc3)CC2)cc1 | - | - | - | - | 11
Cc1ccc(Cn2c(C(C)Nc3nc(-c4ccc(Cl)cc4)cs3)nc3cc(C(=O)NCCCO)ccc32)cc1 (stereo not given) | - | - | . | - | -
SMILES | UBC13 inh | dFosB act | NALP1 yeast inh | Yeast superoxide | GRIN3A LBD mod
O=S(=O)(c1ccc(Cl)cc1)c1ccccn1 | - | - | - | - | -
Cc1ccc(N2CN(S(=O)(=O)c3cccc([N+](=O)[O-])c3)c3nc4ccccc4nc32)cc1 | - | - | - | . | -
CC1(C)N=C(SCC(=O)Nc2ccc(Cl)cc2)C(c2ccc(Cl)cc2)=N1 | - | - | 36.5 | - | -
CCOC(=O)N1CCN(C(=O)COC(=O)c2ccc([N+](=O)[O-])cc2Cl)CC1 | - | - | . | . | -
COc1ccc2nc(NC(=O)c3ccccc3[N+](=O)[O-])sc2c1 | - | - | 30 | - | -
Cc1ccccc1NC(=O)CN1CCC(n2nnc3ccccc32)CC1 | - | - | - | - | -
NC(=O)c1ncc(C(F)(F)F)cc1Oc1cccc(C(F)(F)F)c1 | - | - | - | - | 10.7
Cc1csc(NC(=O)c2ccc(Br)s2)n1 | - | - | - | - | -
CCSc1nnc(SCC(=O)c2c(N)n(C)c(=O)n(C)c2=O)s1 | - | - | . | . | -
CC(=O)c1ccc(NC(=S)NCCc2cccc(Cl)c2)cc1 | - | - | - | - | 26
COc1ccccc1N(C)S(=O)(=O)c1ccc(C(=O)OCC(=O)N2CCC2)cc1 | - | - | - | - | -
CCSc1ncc(Cl)c(C(=O)Nc2ccc(S(=O)(=O)Nc3ncccn3)cc2)n1 | - | - | - | - | -
Cc1c(/C=N/NC(=O)c2cccs2)c2ccccc2n1Cc1ccccc1Cl | - | - | . | - | -
COc1ccc(C2CC(c3ccc(Br)cc3)=NN2C(=S)Nc2ccccc2)cc1 (stereo not given) | - | - | - | - | 11
COc1ccc(NC(=O)CN2C(=O)C(=O)N(C3CCCC3)C2=O)c(OC)c1 | - | - | . | - | -
O=C(CCc1ccccc1)Nc1ccncc1 | - | - | - | - | -
CN1CCC(=NNC(=O)CN(c2ccccc2)S(=O)(=O)c2ccccc2)CC1 | - | - | - | - | 10
c1cn2cc(CSC3CCCCC3)nc2s1 | - | - | 36 | - | -
Cc1cnc(NC(=O)Nc2ccc(Cl)cc2)s1 | - | - | - | - | 26
COc1ccc(NC(=O)CSc2nnc(NC(=O)c3ccco3)s2)cc1 | - | - | - | - | -
Cc1ccc(S(=O)(=O)Nc2nc(C)c(NC(=O)OCCCl)s2)cc1 | - | - | - | - | -
CCOc1ccc(/C=C2\SC(=S)N(CC(=O)Nc3ccccn3)C2=O)cc1 | - | 22 | - | - | -
S=C(NC1CCCCC1)N1CCN(c2ccccn2)CC1 | - | - | - | - | -
CCCCNC(=O)Nc1ccccn1 | - | - | - | - | 12
Oc1ccc(-c2cccc(-c3ccc(O)cc3)n2)cc1 | - | - | - | - | 14.0
SMILES | UBC13 inh | dFosB act | NALP1 yeast inh | Yeast superoxide | GRIN3A LBD mod
COc1ccc(C2=NN(C3=NN=C(N)Cc4ncnn43)C(O)(C(F)(F)F)C2)cc1 (stereo not given) | - | - | - | - | -
Brc1ccc(-c2csc(-c3c[nH]c4ccccc34)n2)cc1 | - | - | - | - | 47
Brc1cccc(-c2n[nH]c(-c3ccccc3)n2)c1 | - | - | 28.6 | - | -
C=C(C)C(=O)NNc1ccccc1 | - | - | 26.6 | - | -
Cc1ccc(OCCN2CCN(CC(O)Cn3c4ccccc4c4ccccc43)CC2)cc1 (stereo not given) | - | . | 76 | - | .
COC(=O)c1cccc(Nc2cc(C)nc(-c3ccccc3O)n2)c1 | ? | - | - | - | 17
COc1ccc(C(=O)N/N=C/c2ccccc2OC(=O)c2ccccc2)cc1 | - | - | - | - | -
COc1cc2ccccc2cc1C(=O)Nc1ccc2oc(=O)ccc2c1 | - | - | - | - | 15.2
O=C(c1cccs1)N1N=C(c2ccccc2)CC1c1ccccc1O (stereo not given) | - | 31 | - | - | -
Cc1noc(C)c1COC(=O)c1ccc(-c2nc3ccccc3s2)s1 | - | - | - | - | 21.0
